ssDAF12 agonist – activates DAF-12 receptor from parasite S. stercoralis. HEK293 ssDAF-12/GRIP1 lit1-tk-luc reporter, luminescence; % of 3 µM dafachronic acid response. AID 652126. activation, % at 6.8 µM. actives 1% (n = 370,000);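 active = activation above the mean over all tested compounds plus 3 SD, cut at about 0.9% in these data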;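 also: 0% = DMSO-only wells and 100% = 3 µM delta7-dafachronic acid wells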
DAX1 inh-1 – inhibitors of DAX1 repression of SF-1 activated StAR promoter; HEK293T StAR-luciferase reporter, SF-1/DAX-1 repression relief; actives 1.1% (n = 370,000); inhibition, % at 6.8 µM; AID 652010;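 active = inhibition above the mean over all tested compounds plus 3 SD, cut at about 3.6% in these data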;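 also: 0% = DAX-1 cells with DMSO and 100% = cells lacking DAX-1 with DMSO; higher inhibition means more luminescence from relief of DAX-1 repression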
hcDAF-12 act – activators of H. contortus DAF-12 nuclear receptor; HEK293 hcDAF-12 lit1-tk-luc reporter, luminescence; 0% DMSO, 100% Δ7-dafachronic acid; actives 1.4% (n = 370,000); AID 652067; activation, % at 6.8 µM;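 active = activation above the mean of all tested compounds plus 3 SD, cut at about 5.5% in these data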;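 also: 100% = response to 3 µM Δ7-dafachronic acid high control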
SMARCA2 act – SMARCA2 function activation, primary screen; activation, % at 9.1 µM; MG213 cells, MMTV-luciferase reporter, dexamethasone, overnight; actives 1% (n = 370,000); in the data active = activation above about 7.8%;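 also: 0% = vehicle wells and 100% = reference activator wells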
DAX1 inh-2 – inhibitors of human orphan nuclear receptor DAX1 (NR0B1); P51843; HEK293 Gal4-DAX1 luciferase reporter, luminescence; inhibition, % at 6.75 µM; actives 0.99% (n = 340,000);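 active = inhibition above the mean over all tested compounds plus 3 SD, cut at about 4.2% in these data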;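 also: 0% = DAX1-transfected cells with DMSO and 100% = empty-vector control cells with DMSO; inhibition shows as a rise in luminescence from relieved DAX1 repression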
Target sequence (P51843 207-470 limits assumed): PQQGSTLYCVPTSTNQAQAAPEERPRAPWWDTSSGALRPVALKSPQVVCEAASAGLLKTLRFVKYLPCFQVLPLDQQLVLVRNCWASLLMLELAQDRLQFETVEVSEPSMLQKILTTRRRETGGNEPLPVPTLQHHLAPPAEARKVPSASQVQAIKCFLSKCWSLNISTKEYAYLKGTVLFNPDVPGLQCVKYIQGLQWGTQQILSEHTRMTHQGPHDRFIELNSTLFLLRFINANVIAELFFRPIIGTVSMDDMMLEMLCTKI
hgDAF12 agonist – agonists of H. glycines DAF-12 nuclear receptor. HEK293 GAL4-hgDAF12 UAS-luciferase reporter, agonist luminescence; normalized to butyrate control. actives 1.8% (n = 370,000). activation, % at 6.8 µM;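 active = activation above a cutoff set at the mean of all screened compounds plus 3 SD, cut at about 10% in these data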;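 also: 0% = DMSO wells and 100% = sodium butyrate wells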
* marks the source's active call; other numbers are inactive results; · = not tested or not shown. An excerpt weighted towards active compounds, which were near 4.8% of everything screened.

SMILES	ssDAF12 agonist	DAX1 inh-1	hcDAF-12 act	SMARCA2 act	DAX1 inh-2	hgDAF12 agonist
CC1CCCC=CC2CC(OC(=O)CN(C)C)CC2C(O)C=CC(=O)O1 (stereo not given)	-2	4.5*	-2	-9	-2	-8
Cc1nc(NCCc2ccccc2)c2nnn(Cc3ccccc3Cl)c2n1	-2	0	-1	1	3	-1
Cc1ccc2[nH]c3c(c2c1)CC/C(=C/c1ccccc1)C3=O	0	1	3	3	2	3
Cc1cc(=O)[nH]c(SCC(=O)Nc2cccc(S(=O)(=O)N3CCOCC3)c2)n1	-1	3.7*	-2	-1	1	0
O=C(O)c1cc(-c2ccc(Cl)cc2)n[nH]1	-1	-1	-1	-1	0	2
Cc1cccc(COc2ccc(/C=N/NC(=O)c3nnn(-c4nonc4N)c3COc3ccc(F)cc3)cc2)c1	-1	0	3	-1	3	1
Cc1ccc(-c2nnn(CC(=O)N(CC(=O)NC3CCCCC3)c3ccccc3F)n2)o1	-2	0	-1	-2	4.2*	-1
CCN1CCN(c2ccc(NC(=O)c3ccco3)cc2Cl)CC1	0	1	1	3	1	7
O=c1cc(-c2ccccc2)oc2cc(OCc3ccccc3)cc(O)c12	-1	0	-1	1	0	2
N#C/C(=C\Nc1ccccc1O)c1nc2ccccc2o1	0	0	6.3*	-1	2	5
COc1ccc(CCC(=O)Nc2sccc2C#N)cc1	0	3	2	3	·	12*
CCC(=O)c1ccc(OC(=O)c2cnccn2)cc1	-1	0	1	2	5.0*	4
COc1cc(C(=O)OCC(=O)N2CCCCC2C)ccc1OCc1c(C)noc1C (stereo not given)	-1	0	-2	-2	4.7*	7
COc1ccc(-c2noc(-c3ccoc3C)n2)cc1	1.7*	4.0*	5	0	7.5*	11*
Cc1ccc(S(=O)(=O)NC(=O)c2cc(C)n(CC(c3ccccc3)N(C)C)c2C)cc1 (stereo not given)	-1	-1	0	-2	5.5*	0
CN(C)CCN1C(=O)C(=O)/C(=C(/O)c2ccc(S(=O)(=O)N3CCOCC3)cc2)C1c1ccccc1 (stereo not given)	-1	0	-2	6	-1	3
O=C(CCS(=O)(=O)c1cccs1)Nc1ccc(C(=O)NCc2ccc(F)cc2)cc1	-1	-2	-1	-3	-1	-4
NS(=O)(=O)c1ccc(CCNS(=O)(=O)c2cccc3nsnc23)cc1	-1	0	2	-1	-1	0
COc1cccc(-c2nc(-c3ccc4c(c3)NC(=O)CO4)cs2)c1	-1	0	1	0	4	11*
CCc1ccc(Nc2ncnc3nc[nH]c23)cc1	0	3	4	5	5.3*	12*
COc1cc(/C=C(/C#N)c2nc3ccccc3[nH]2)ccc1OCc1ccc(C(=O)O)o1	-1	1	5	2	0	4
CN(C)S(=O)(=O)N1CCc2ccccc2C1	0	-1	-1	-5	4.3*	3
Cc1ccc(C(=O)Nc2cc([N+](=O)[O-])ccc2F)s1	-1	0	-1	0	5.8*	0
N=c1oc2ccccc2cc1C(=O)Nc1ccccc1	0	2	5.9*	6	4	13*
Cc1onc(-c2ccccc2Cl)c1C(=O)NC(=S)NCCc1ccccc1	-1	-1	-2	8.6*	-2	-1
SMILES	ssDAF12 agonist	DAX1 inh-1	hcDAF-12 act	SMARCA2 act	DAX1 inh-2	hgDAF12 agonist
CCN(CC)CCNc1c(C)cc(CO)c(Cl)c1C	-1	-1	-1	1	3	4
FCCCOc1ccc(-c2ccnc3ncnn23)cc1	-1	0	-1	-2	5.2*	-1
Cc1ccc(C(=O)Nc2ccc3nc(C)sc3c2)s1	0	3	3	6	2	10
N#C/C(=C\c1ccc(O)c([N+](=O)[O-])c1)c1nc2ccccc2s1	-1	0	3	2	-1	2
O=C(N/N=C\c1ccc(-c2cccc(Cl)c2)o1)C(=O)NC1CCCC1	-1	0	0	0	7.0*	0
CC(C)CN1CCN(CC#Cc2ccccc2)CC1CCO (stereo not given)	-1	2	1	-3	3	-1
COc1ccc(S(=O)(=O)NC(CC(=O)NC2CCCC2)c2ccco2)cc1 (stereo not given)	0	-1	-1	2	0	2
Cc1ccn2c(C(=O)NNC(=O)Nc3ccc(Cl)cc3)c(C)nc2c1	-1	1	-1	-2	0	0
CCC(C)NC(=O)c1cc2cc3ccc(OC)cc3nc2s1 (stereo not given)	1.4*	3.8*	4	3	1	10
COc1ccc(C2=Nn3c(nnc3-c3ccccc3F)SC2)cc1OC1CCOC1 (stereo not given)	-1	-2	-3	8	-4	-6
COC(=O)C1Cc2c([nH]c3ccccc23)C2CCC(=O)N12 (stereo not given)	0	-1	2	-4	1	2
O=C(OCCN1CCCCC1)C1(c2ccccc2)CCCC1	-1	0	0	1	0	1
CC(C)C[C@H](N)C(=O)N1CCC(C(=O)N[C@H](C(=O)NC(C)c2ccccc2)C(C)C)CC1 (stereo not given in full)	-1	1	0	1	5.5*	0
COc1ccc(-c2cc(C(=O)NCC3CCCO3)on2)cc1OC (stereo not given)	-1	0	1	-4	0	1
c1ccc(-c2nc3c4ccccc4ccn3c2CN2CCCCC2)cc1	0	0	3	-2	1	4
Cc1ccccc1C(=O)NC=C1C(=O)OC(C)(C)OC1=O	-1	0	1	-2	4.2*	0
O=C(NNc1nccc(C(F)(F)F)n1)Nc1cccc(Cl)c1	·	·	·	·	2	·
CC1=C(C(=O)OCCOC(C)C)C(c2cc3c(cc2Br)OCO3)CC(=O)N1 (stereo not given)	-1	0	-1	2	-2	-2
O=C(c1cc2ccccc2oc1=O)N(Cc1cccs1)C1CCS(=O)(=O)C1 (stereo not given)	1	1	5.8*	6	1	7
O=C(NC(c1ccccc1)c1cc(Cl)c2cccnc2c1O)c1cccnc1 (stereo not given)	-1	0	-1	-3	·	-1
Cc1ccc(CN2CCN(/N=C/c3cc(Br)ccc3O)CC2)cc1	-1	-1	-1	0	0	2
COc1cc2sc3ccc(C#CC4(O)CCCCC4)cc3c(=O)c2cc1OC	0	2	3	7.8*	3	7
Cc1ccc(NC(=O)CCC(=O)c2cccs2)nc1	1	2	0	0	1	4
O=C(Nc1nnc(SCc2ccccn2)s1)C1CC(=O)N(c2ccccc2)C1 (stereo not given)	-1	-1	-2	-1	6.5*	2

Bioassay records deposited in PubChem BioAssay by The Scripps Research Institute Molecular Screening Center.
